These compounds were tested against PEG-3 (UniProt Q6IN02) (assay: Peg3 promoter luciferase inhibitors, potency, dose response, cell-based, HeLa, CREF/GAPDH counter-screen panel (AID 624167)). Conditions: CREF/GAPDH counter-screens; HeLa PEG-Prom luciferase reporter, overnight, run 2, dose range 1, at 100 µM (top of the series) unless noted.
Chain of PEG-3 (Q6IN02 whole entry, looked up): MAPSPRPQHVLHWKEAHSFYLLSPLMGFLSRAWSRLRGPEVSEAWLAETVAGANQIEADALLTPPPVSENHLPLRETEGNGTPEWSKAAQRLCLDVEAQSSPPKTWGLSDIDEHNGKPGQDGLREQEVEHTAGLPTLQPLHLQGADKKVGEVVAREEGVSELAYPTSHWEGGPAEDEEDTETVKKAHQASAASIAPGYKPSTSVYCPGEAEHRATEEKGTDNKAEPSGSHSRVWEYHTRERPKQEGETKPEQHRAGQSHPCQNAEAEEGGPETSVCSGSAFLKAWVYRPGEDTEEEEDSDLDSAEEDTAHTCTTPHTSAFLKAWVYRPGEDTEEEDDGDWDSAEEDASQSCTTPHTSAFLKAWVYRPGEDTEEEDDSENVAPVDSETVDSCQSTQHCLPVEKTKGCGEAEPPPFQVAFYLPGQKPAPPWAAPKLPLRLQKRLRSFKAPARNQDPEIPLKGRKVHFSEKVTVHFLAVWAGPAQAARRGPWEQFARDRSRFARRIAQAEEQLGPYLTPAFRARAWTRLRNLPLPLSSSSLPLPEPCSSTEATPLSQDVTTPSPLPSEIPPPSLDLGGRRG

| SMILES | inhibition [%] |
| --- | --- |
| Brc1ccc(N/N=C(/N=Nc2nn[nH]n2)c2ccccc2)cc1 | 99.8 |
| Cc1csc(NC(=O)c2cn3ccccc3n2)n1 | 99.7 |
| CCOc1ccc2c(ccc(/C=C/c3cc(C)c4cccnc4c3O)[n+]2C)c1 | 99.4 |
| CCOC(=O)Cc1csc(NC(=S)NC(=O)c2ccc(Cl)cc2)n1 | 73.4 |
| COc1ccccc1C(=O)Nc1nc2ccccc2[nH]1 | 102 |
| CCOc1ccc(OCc2cccc(C(=O)O)c2)cc1 | 91.5 |
| O=C(Nc1cccc(C(=O)O)c1)Nc1ccc2c(c1)OCO2 | 94.8 |
| CC(=O)CSc1ccc(-c2nc3cc(C)c(C)cc3[nH]2)cn1 | 101 |
| C/C(=N\NC(=O)c1cc(C2CC2)nc2ccccc12)c1ccc(O)cc1O | 61.4 |
| CCCCCCCNC(=O)C1(CC2CC(c3cccc(Br)c3)=NO2)CCNCC1 (stereo not drawn) | 101 |
| CC(=O)NC(c1ccc(N(C)C)cc1)c1cc(Cl)c2cccnc2c1O (stereo not drawn) | 88.8 |
| O=C(CNC(=O)C(c1ccccc1)c1ccccc1)N/N=C/c1ccc(O)cc1O | 52.3 |
| CCn1nc(C)cc1-c1nnc(Sc2ncc([N+](=O)[O-])s2)n1C | 101 |
| COc1cc(SC)ccc1C(=O)Nc1nc2ccccc2[nH]1 | 101 |
| CCCCCCCn1c(=N)n(CC(=O)c2ccco2)c2ccccc21 | 100 |
| CN(C)c1ccc(Nc2nc(N)c3ccccc3n2)cc1 | 99.2 |
| CC1CCN(c2ccc(-c3cccc(NC(=O)C(F)(F)F)c3)nn2)CC1 | 94.5 |
| CC1CCCN(c2ncnc3c2cnn3-c2ccc(Cl)cc2)C1 (stereo not drawn) | 98 |
| O=C(/C=C\Nc1ccc2c(c1)OCO2)c1ccccn1 | 95.1 |
| CCCn1c(C)cc(C(=O)CN2C(=O)c3ccccc3S2(=O)=O)c1C | 98.9 |

These compounds were tested on Rat fibroblasts (CREF) in the same assay as above. Conditions: CREF/GAPDH counter-screens; run 1, dose range 1, at 100 µM (top of the series).

| SMILES | inhibition [%] |
| --- | --- |
| CCSc1nc2ccccc2n1C(=O)/C=C\c1ccc(OC)c(OC)c1 | 46.8 |
| OCCNc1c2ccccc2nc2ccccc12 | 73.9 |
| Fc1ccc(-c2nnc(NC3=NCCCCC3)o2)cc1 | 95.2 |
| COc1cccc(OC)c1C(=O)Nc1cc(C)nn1-c1nc2ccccc2[nH]1 | 2.09 |
| Nc1ccc(-c2nc3ccc(C(=O)O)cc3s2)cc1 | 89.1 |
| CC(=O)N1CCCC(c2cc(C(=O)Nc3ccccc3)no2)C1 (stereo not drawn) | 93.1 |
| CN(C(=O)COC(=O)/C=C/c1cccc([N+](=O)[O-])c1)C1CCS(=O)(=O)C1 (stereo not drawn) | 6.76 |
| CCCCC(=O)NC(c1ccc(OC)cc1)c1ccc2cccnc2c1O (stereo not drawn) | 35.2 |
| COCCn1c(C)cc(C(=O)CSc2nnc(C)s2)c1C | 90.8 |
| Cc1ccc(-c2cc3c(nn2)-c2ccccc2C3=O)cc1 | 92.8 |
| Cc1ccccc1OCC(=O)Nc1cccc(C(=O)O)c1 | 95.9 |
| COc1ccc(C(=O)Nc2nc3ccccc3s2)c(OC)c1 | 97.3 |
| CC(=O)Nc1ccc(NC(=O)c2nc(S(=O)(=O)Cc3cccc(C)c3)ncc2Cl)cc1 | 100 |
| C=C1CC(COc2ccc3c(C)c(Cl)c(=O)oc3c2)(c2ccccc2)OC1=O (stereo not drawn) | 98.2 |
| COc1cc(SC)ccc1C(=O)Nc1ncc(C)s1 | 97.8 |
| CCN(CCO)c1ccc(N=Nc2cc(C)[nH]n2)cc1 | 99.4 |
| Cc1ccc(-c2nc(-c3ccccn3)no2)cc1 | 100 |

| SMILES | inhibition [%] |
| --- | --- |
| CS(=O)(=O)Nc1cccc(NC(=O)C2Cc3c(-c4cccc(F)c4)ccnc3O2)c1 (stereo not drawn) | 17.8 |
| COc1ccc(-c2nc(-c3ccccn3)no2)cc1 | 99.9 |
| C(=Cc1cnc2ccccc2n1)c1ccc2c(c1)OCO2 | 95.9 |
| Brc1ccc(N/N=C(/N=Nc2nn[nH]n2)c2ccccc2)cc1 | 75.7 |
| Cc1csc(NC(=O)c2cn3ccccc3n2)n1 | 99.8 |
| CCOc1ccc2c(ccc(/C=C/c3cc(C)c4cccnc4c3O)[n+]2C)c1 | 98.8 |
| CCOC(=O)Cc1csc(NC(=S)NC(=O)c2ccc(Cl)cc2)n1 | 88 |
| COc1ccccc1C(=O)Nc1nc2ccccc2[nH]1 | 100 |
| CCOc1ccc(OCc2cccc(C(=O)O)c2)cc1 | 96.6 |
| O=C(Nc1cccc(C(=O)O)c1)Nc1ccc2c(c1)OCO2 | 84.8 |
| CC(=O)CSc1ccc(-c2nc3cc(C)c(C)cc3[nH]2)cn1 | 95.4 |
| C/C(=N\NC(=O)c1cc(C2CC2)nc2ccccc12)c1ccc(O)cc1O | 31.4 |
| CCCCCCCNC(=O)C1(CC2CC(c3cccc(Br)c3)=NO2)CCNCC1 (stereo not drawn) | 99.7 |
| CC(=O)NC(c1ccc(N(C)C)cc1)c1cc(Cl)c2cccnc2c1O (stereo not drawn) | -10.5 |
| O=C(CNC(=O)C(c1ccccc1)c1ccccc1)N/N=C/c1ccc(O)cc1O | 28.9 |
| CCn1nc(C)cc1-c1nnc(Sc2ncc([N+](=O)[O-])s2)n1C | 99.4 |

Reference: PubChem BioAssay
